Data published in PubChem BioAssay (EPA / NIEHS).
Inconclusive results are not listed. The source made the active and inactive calls. The calls were made as follows, unless noted: active = hit-call score of the fitted dose curve at least 0.9, where 1 is the maximum; inactive = score below 0.9.

Legend:
[1] = molecular target: Paired box protein Pax-6 (Homo sapiens) (UniProt P26367); assay: ATG_Pax6_CIS: Attagene CIS-FACTORIAL HepG2 Assay for human Paired Box 6 (PAX6) (AID 2282956); conditions: HepG2 CIS-FACTORIAL PAX6 reporter transcription, RNA readout; actives raise or lower the signal
Paired box protein Pax-6 (Homo sapiens), sequence (P26367 whole entry, looked up): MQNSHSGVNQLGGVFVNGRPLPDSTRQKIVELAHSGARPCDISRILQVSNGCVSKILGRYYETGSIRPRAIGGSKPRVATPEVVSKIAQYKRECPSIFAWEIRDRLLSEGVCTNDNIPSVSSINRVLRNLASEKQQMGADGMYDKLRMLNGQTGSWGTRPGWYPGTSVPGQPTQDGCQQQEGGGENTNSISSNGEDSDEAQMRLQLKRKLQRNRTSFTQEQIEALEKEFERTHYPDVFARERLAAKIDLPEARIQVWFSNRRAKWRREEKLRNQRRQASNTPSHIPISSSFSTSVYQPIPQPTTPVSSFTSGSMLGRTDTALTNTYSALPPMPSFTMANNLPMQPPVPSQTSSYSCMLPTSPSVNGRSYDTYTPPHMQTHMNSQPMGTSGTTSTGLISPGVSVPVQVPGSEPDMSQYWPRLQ
Summary of the method: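 Transient MRTU transfection of HepG2 → compound exposure 24 h → TriZol RNA, oligo(dT) RT → PCR, 6-FAM primer extension, HpaI cut → capillary electrophoresis; activity fitted both directions against DMSO.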

[2] = ATG_PXRE_CIS: Attagene CIS-FACTORIAL HepG2 Assay for human Pregnane X Receptor Element (PXRE) (AID 2282957); conditions: HepG2 Attagene CIS-FACTORIAL PXRE reporter, mRNA; actives raise or lower the signal
Summary of the method: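 Transfect HepG2 with MRTUs (cis promoter elements); dose chemical, incubate 24 h; isolate RNA, RT with oligo(dT), PCR, 6-FAM label, HpaI cut, CE. Gain/loss fit vs DMSO.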

[3] = ATG_PPRE_CIS: Attagene CIS-FACTORIAL HepG2 Assay for human Peroxisome Proliferator-activated Response Element (PPRE) (AID 2282958); conditions: HepG2 PPRE cis-element reporter, Attagene transcription factor profiling; actives raise or lower the signal
Summary of the method: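 Cells are first transfected transiently with the multiplexed reporter library, then dosed for 24 h. Total RNA is reverse-transcribed, amplified, fluorescently end-labeled and HpaI-cut before capillary electrophoresis; activity is fitted bidirectionally against DMSO controls.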

[4] = ATG_Sox_CIS: Attagene CIS-FACTORIAL HepG2 Assay for human SRY-box transcription factor (SOX) (AID 2282960); conditions: HepG2 Attagene cis-factorial SOX reporter, mRNA; actives raise or lower the signal
Summary of the method: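 Transient MRTU transfection of HepG2; 24 h compound incubation; TriZol RNA, oligo(dT) RT, PCR, 6-FAM primer extension, HpaI cut, CE. Bidirectional fit, DMSO = baseline.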

[5] = molecular target: Transcription factor Sp1 (Homo sapiens) (UniProt P08047); assay: ATG_Sp1_CIS: Attagene CIS-FACTORIAL HepG2 Assay for human Specificity Protein 1 (Sp1) (AID 2282961); conditions: HepG2 Sp1 cis-reporter transcription, actives raise or lower the signal
Transcription factor Sp1 (Homo sapiens), sequence (P08047 whole entry, looked up): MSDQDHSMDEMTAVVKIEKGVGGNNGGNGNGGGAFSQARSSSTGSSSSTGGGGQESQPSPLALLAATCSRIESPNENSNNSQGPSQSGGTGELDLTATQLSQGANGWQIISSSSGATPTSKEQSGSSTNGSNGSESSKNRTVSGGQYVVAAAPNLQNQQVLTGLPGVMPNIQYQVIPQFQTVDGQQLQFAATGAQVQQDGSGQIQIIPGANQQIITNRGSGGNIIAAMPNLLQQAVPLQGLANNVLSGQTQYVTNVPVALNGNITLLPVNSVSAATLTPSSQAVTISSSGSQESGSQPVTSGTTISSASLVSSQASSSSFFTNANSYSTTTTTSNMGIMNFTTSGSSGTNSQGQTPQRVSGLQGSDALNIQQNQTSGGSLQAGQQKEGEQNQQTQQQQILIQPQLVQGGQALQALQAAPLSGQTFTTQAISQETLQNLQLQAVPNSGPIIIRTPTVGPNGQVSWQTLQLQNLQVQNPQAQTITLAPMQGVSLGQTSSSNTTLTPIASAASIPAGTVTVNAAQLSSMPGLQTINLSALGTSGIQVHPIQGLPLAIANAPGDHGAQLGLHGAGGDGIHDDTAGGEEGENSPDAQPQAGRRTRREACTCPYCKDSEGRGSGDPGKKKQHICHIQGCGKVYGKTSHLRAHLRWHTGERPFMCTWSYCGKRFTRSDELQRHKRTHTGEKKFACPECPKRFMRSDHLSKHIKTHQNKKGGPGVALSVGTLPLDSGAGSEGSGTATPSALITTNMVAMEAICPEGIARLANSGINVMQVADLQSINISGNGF
Summary of the method: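 Endogenous Sp1 activity was gauged in human liver HepG2 cells bearing transfected reporter units under a cis-regulating promoter. After 24 h dosing, reporter mRNA was quantified by RT-PCR with capillary electrophoresis, and activity fitted bidirectionally versus DMSO.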

[6] = ATG_SREBP_CIS: Attagene CIS-FACTORIAL HepG2 Assay for human Sterol Regulatory Element Binding (SREBP) (AID 2282962); conditions: HepG2 Attagene cis-factorial SREBP reporter, mRNA; actives raise or lower the signal
Summary of the method: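 Transfected HepG2 (cis-regulated reporter library, endogenous TFs) → compound 24 h → total RNA → oligo(dT) RT → reporter-specific PCR → FAM primer extension, HpaI cut → CE fluorescence. Fit bidirectional vs DMSO.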

[7] = molecular target: Signal transducer and activator of transcription 3 (Homo sapiens) (UniProt P40763); assay: ATG_STAT3_CIS: Attagene CIS-FACTORIAL HepG2 Assay for human Signal Transducer and Activator of Transcription 3 (STAT3) (AID 2282963); conditions: HepG2, Attagene cis-factorial STAT3 reporter transcription; actives raise or lower the signal
Signal transducer and activator of transcription 3 (Homo sapiens), sequence (P40763 whole entry, looked up): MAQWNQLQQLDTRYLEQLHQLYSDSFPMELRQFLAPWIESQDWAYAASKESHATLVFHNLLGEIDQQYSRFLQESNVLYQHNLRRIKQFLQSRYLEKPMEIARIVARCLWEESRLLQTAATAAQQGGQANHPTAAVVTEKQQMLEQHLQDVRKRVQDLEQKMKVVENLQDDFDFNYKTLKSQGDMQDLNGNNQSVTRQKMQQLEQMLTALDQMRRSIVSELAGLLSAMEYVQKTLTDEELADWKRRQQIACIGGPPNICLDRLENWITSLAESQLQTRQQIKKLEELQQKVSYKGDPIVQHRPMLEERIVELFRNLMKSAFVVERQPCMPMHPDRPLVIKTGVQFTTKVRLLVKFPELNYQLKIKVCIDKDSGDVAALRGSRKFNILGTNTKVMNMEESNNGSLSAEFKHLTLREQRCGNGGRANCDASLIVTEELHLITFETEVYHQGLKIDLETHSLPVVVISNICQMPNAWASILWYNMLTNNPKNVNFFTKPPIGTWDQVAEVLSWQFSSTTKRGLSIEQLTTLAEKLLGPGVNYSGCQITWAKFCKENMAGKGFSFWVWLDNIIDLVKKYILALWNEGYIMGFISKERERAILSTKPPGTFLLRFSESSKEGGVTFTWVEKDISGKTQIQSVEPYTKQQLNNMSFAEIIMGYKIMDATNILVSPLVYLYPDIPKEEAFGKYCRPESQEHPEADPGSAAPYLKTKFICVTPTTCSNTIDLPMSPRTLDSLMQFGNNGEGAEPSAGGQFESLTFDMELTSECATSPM
Summary of the method: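 HepG2 cells transiently transfected with cis-element-driven multiple reporter transcription units; after 24 h chemical exposure, reporter mRNA measured by RT-PCR, 6-FAM primer-extension labelling, HpaI digestion and capillary electrophoresis. Bidirectional fitting versus DMSO baseline.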

[8] = ATG_TA_CIS: Attagene CIS-FACTORIAL HepG2 Assay for human TA Basal Promoter (AID 2282964); conditions: HepG2 Attagene CIS-factorial TA basal promoter reporter; actives raise or lower the signal
Summary of the method: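 Cis-factorial format in HepG2: reporters report endogenous factors, not chimeric Gal4 fusions. After 24 h treatment, reporter transcripts were measured by RT-PCR-capillary electrophoresis fluorescence, analysed bidirectionally versus DMSO.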

[9] = ATG_TCF_b_cat_CIS: Attagene CIS-FACTORIAL HepG2 Assay for human T-Cell-Factor with beta-catenin (TCF/b-cat) (AID 2282965); conditions: HepG2 TCF/beta-catenin cis-reporter transcription, actives raise or lower the signal
Summary of the method: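 HepG2 cells transiently transfected with multiple cis-promoter-regulated reporter transcription units, so endogenous transcription factor activity is measured. Reporter mRNA read 24 hours after dosing by RT-PCR, fluorescent labelling and capillary electrophoresis; bidirectional fitting against DMSO.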

[10] = ATG_TAL_CIS: Attagene CIS-FACTORIAL HepG2 Assay for human TAL Basal Promoter (AID 2282966); conditions: HepG2 Attagene cis-factorial TAL promoter reporter; actives raise or lower the signal;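 also: background control endpoint measuring basal TAL promoter reporter mRNA not a specific factor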
Summary of the method: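 Fluorescence of labelled reporter cDNA fragments, resolved by capillary electrophoresis, gave the readout. Human HepG2 liver cells carried transiently transfected cis-element reporter units and were treated for 24 hours; activity was fitted bidirectionally against DMSO.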

[11] = ATG_TGFb_CIS: Attagene CIS-FACTORIAL HepG2 Assay for human Transforming Growth Factor (TGF) (AID 2282967); conditions: HepG2 Attagene CIS TGFb reporter, mRNA transcription; actives raise or lower the signal
Summary of the method: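 Multiplexed cis-reporter HepG2 system, 24 h treatment; mRNA induction read by fluorescence after RT-PCR and CE; DMSO negative control, bidirectional curve fitting.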

[12] = ATG_VDRE_CIS: Attagene CIS-FACTORIAL HepG2 Assay for human Vitamin D Receptor Element (VDRE) (AID 2282968); conditions: HepG2 VDRE cis-reporter transcription, actives raise or lower the signal
Summary of the method: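 HepG2 cells transiently transfected with cis-element reporter units, dosed 24 h; reporter mRNA measured by RT-PCR, 6-FAM labeling, HpaI digestion and capillary electrophoresis. Activity fitted bidirectionally against DMSO baseline.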

[13] = molecular target: Nuclear receptor subfamily 1 group I member 3 (Homo sapiens) (UniProt Q14994); assay: ATG_CAR_TRANS: Attagene TRANS-FACTORIAL HepG2 Assay for human Constitutive Androstane Receptor (CAR) (AID 2282969; active = hit-call score of the fitted dose curve at least 0.9, where 1 is the maximum;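 also: activators raise reporter mRNA above DMSO so AC50 marks induction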); conditions: HepG2 Attagene TRANS-FACTORIAL CAR reporter
Nuclear receptor subfamily 1 group I member 3 (Homo sapiens), sequence (Q14994 whole entry, looked up, the tested form may be a part): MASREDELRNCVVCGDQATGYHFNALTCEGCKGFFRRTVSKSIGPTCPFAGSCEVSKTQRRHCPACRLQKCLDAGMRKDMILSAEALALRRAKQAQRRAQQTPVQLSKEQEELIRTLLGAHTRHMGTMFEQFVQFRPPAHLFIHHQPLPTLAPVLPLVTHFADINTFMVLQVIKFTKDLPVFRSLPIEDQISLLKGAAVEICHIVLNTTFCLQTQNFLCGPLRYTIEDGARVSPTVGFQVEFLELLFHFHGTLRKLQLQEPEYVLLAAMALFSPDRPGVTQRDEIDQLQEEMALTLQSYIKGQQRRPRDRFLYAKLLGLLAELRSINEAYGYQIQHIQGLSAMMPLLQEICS
Summary of the method: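 HepG2 cells transiently transfected with multiplexed GAL4-UAS reporter units expressing chimeric NR-Gal4 proteins; compound exposure 24 h. Reporter mRNA measured by RT-PCR, 6-FAM labelling, HpaI digestion and capillary electrophoresis; gain-of-signal fitted against DMSO baseline.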

[14] = molecular target: X-box-binding protein 1 (Homo sapiens) (UniProt P17861); assay: ATG_Xbp1_CIS: Attagene CIS-FACTORIAL HepG2 Assay for human X-box Binding Protein 1 (XBP1) (AID 2282972); conditions: HepG2 XBP1 cis-element reporter, Attagene multiplex; actives raise or lower the signal
X-box-binding protein 1 (Homo sapiens), sequence (P17861 whole entry, looked up): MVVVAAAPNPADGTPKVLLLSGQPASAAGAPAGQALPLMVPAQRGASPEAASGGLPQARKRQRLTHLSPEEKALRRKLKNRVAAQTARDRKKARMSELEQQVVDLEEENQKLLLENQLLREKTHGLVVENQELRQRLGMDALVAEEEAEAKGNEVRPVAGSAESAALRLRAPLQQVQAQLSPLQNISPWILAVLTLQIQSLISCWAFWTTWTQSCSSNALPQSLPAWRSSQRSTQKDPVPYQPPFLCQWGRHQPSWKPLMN
Summary of the method: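 HepG2, transient MRTU transfection (cis-promoter driven), 24 h compound exposure. Total RNA → oligo(dT) RT → PCR → 6-FAM labeling → HpaI cut → CE. Bidirectional fit vs DMSO.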

[15] = molecular target: Estrogen-related receptor gamma (Homo sapiens) (UniProt P62508); assay: ATG_ERRg_TRANS: Attagene TRANS-FACTORIAL HepG2 Assay for human Estrogen-Related Receptor gamma (ERRg) (AID 2282977; active = hit-call score of the fitted dose curve at least 0.9, where 1 is the maximum;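 also: hits increase reporter signal over DMSO so potencies reflect activators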); conditions: HepG2 Attagene TRANS reporter, ERRg transactivation
Estrogen-related receptor gamma (Homo sapiens), sequence (P62508 whole entry, looked up, the tested form may be a part): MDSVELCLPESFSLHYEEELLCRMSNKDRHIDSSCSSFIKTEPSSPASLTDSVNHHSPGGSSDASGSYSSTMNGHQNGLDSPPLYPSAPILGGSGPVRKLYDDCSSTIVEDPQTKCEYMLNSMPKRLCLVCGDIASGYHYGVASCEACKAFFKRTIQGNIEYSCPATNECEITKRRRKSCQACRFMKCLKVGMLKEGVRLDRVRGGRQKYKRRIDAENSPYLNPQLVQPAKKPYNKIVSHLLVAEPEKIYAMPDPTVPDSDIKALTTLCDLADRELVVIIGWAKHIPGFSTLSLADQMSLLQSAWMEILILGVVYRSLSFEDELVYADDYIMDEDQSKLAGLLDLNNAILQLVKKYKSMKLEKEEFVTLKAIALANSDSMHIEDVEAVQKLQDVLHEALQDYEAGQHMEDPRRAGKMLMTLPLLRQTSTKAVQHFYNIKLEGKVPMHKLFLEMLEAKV
Summary of the method: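 HepG2 cells transiently transfected with multiplexed GAL4-UAS reporter units and chimeric NR-Gal4 constructs were exposed to test chemicals for 24 h. Reporter mRNA was measured by RT-PCR, 6-FAM primer extension, HpaI digestion and capillary electrophoresis; gain-of-signal versus DMSO.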

[16] = molecular target: Bile acid receptor (Homo sapiens) (UniProt Q96RI1); assay: ATG_FXR_TRANS: Attagene TRANS-FACTORIAL HepG2 Assay for Farnesoid X Receptor (FXR) (AID 2282979; active = hit-call score of the fitted dose curve at least 0.9, where 1 is the maximum;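 also: hits raise reporter mRNA above DMSO so AC50 marks FXR activation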); conditions: HepG2 Attagene TRANS FXR-GAL4 reporter transcription
Bile acid receptor (Homo sapiens), sequence (Q96RI1 whole entry, looked up, the tested form may be a part): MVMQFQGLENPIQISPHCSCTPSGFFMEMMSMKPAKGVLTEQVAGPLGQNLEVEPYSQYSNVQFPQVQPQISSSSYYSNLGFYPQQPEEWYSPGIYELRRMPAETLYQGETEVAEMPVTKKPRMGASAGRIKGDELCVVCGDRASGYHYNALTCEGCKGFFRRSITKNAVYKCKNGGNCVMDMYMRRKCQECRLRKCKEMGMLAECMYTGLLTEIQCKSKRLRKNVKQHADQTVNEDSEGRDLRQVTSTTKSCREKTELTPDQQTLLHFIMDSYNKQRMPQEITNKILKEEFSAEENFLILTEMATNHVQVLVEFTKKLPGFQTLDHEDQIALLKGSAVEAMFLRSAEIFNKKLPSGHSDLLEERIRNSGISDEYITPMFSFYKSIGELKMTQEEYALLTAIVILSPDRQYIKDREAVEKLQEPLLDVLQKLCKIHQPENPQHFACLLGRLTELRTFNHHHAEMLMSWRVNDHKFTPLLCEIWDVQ
Summary of the method: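 Transient transfection of HepG2 with multiplexed GAL4-UAS reporter units; exogenous FXR-GAL4 chimera. Dose 24 h → TriZol RNA → oligo(dT) RT → PCR, 6-FAM primer extension, HpaI cut → CE. Gain vs DMSO.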

[17] = ATG_RORE_CIS: Attagene CIS-FACTORIAL HepG2 Assay for human RAR-related Orphan Receptor Element (RORE) (AID 2282959); conditions: HepG2 Attagene cis-factorial RORE reporter, mRNA; actives raise or lower the signal
Summary of the method: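 Cells were HepG2 carrying transfected cis-regulated reporter constructs, dosed for 24 hours. Total RNA was reverse-transcribed and reporter cDNA amplified, fluorescently labeled and sized by capillary electrophoresis. Activity was fitted bidirectionally relative to DMSO.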

[18] = ATG_M_19_TRANS: Attagene TRANS-FACTORIAL HepG2 Assay for M19 Transcription Factor (Internal Marker) (AID 2282974; active = hit-call score of the fitted dose curve at least 0.9, where 1 is the maximum); conditions: HepG2 Attagene TRANS-FACTORIAL M19 internal marker reporter
Summary of the method: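 Cells: human HepG2, transiently transfected with multiplexed reporter transcription units. Exposure: 24 h. Detection: RT-PCR of reporter mRNA with capillary electrophoresis. Analysis: gain-of-signal vs DMSO.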

[19] = molecular target: Glucocorticoid receptor (Homo sapiens) (UniProt P04150); assay: ATG_GR_TRANS: Attagene TRANS-FACTORIAL HepG2 Assay for human Glucocorticoid Receptor (GR) (AID 2282978; active = hit-call score of the fitted dose curve at least 0.9, where 1 is the maximum;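 also: activators score as hits since higher reporter transcript over DMSO is fitted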); conditions: HepG2 Attagene TRANS GR reporter, mRNA transcription
Glucocorticoid receptor (Homo sapiens), sequence (P04150 whole entry, looked up, the tested form may be a part): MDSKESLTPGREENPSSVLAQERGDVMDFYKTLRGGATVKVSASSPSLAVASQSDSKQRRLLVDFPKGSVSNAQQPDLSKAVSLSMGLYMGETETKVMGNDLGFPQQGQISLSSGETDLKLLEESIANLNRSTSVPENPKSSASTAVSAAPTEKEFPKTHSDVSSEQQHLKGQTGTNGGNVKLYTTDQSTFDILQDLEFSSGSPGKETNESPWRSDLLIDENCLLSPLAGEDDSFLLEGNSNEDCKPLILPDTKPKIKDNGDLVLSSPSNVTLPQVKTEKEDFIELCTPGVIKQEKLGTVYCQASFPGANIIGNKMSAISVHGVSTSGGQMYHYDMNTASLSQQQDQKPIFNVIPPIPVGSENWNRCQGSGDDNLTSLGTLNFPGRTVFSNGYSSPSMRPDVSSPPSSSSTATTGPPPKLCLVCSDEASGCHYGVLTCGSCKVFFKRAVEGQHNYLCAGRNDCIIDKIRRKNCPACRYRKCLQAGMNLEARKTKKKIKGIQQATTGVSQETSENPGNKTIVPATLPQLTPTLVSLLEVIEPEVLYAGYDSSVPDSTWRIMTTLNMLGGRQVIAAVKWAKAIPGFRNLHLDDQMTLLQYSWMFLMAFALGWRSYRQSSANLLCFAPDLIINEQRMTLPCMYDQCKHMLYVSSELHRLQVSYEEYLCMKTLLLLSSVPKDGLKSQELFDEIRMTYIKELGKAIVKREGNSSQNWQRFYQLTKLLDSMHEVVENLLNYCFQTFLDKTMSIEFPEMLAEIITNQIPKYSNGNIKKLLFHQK
Summary of the method: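 In this trans-factorial format, exogenous NR-GAL4 chimeric proteins in transfected HepG2 cells regulate GAL4-UAS reporter transcription. After 24 h treatment, reporter mRNA induction relative to DMSO is read by RT-PCR and capillary electrophoresis.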

Measured: AC50

CCc1cc(SCc2sc(-c3ccc(C(F)(F)F)cc3)nc2CN2CCN(c3ccc(OC)cc3)CC2)ccc1OCC(=O)O
active: [1] 17.5 µM | [3] 0.0329 µM | [6] 0.225 µM | [8] 14.8 µM | [9] 7.72 µM | [12] 16.5 µM | [14] 8.03 µM
inactive: [2] | [4] | [5] | [7] | [10] | [11] | [13] | [15] | [16]

CCCC(=O)OCC
inactive: [1] | [2] | [3] | [17] | [4] | [5] | [6] | [7] | [8] | [9] | [10] | [11] | [12] | [13] | [14] | [18] | [19]

Cc1ccc(O)cc1
inactive: [1] | [2] | [3] | [4] | [5] | [6] | [7] | [8] | [9] | [10] | [11] | [12] | [13] | [14] | [19]

CC(C)CCCCCCOC(=O)c1ccc(C(=O)OCCCCCCC(C)C)c(C(=O)OCCCCCCC(C)C)c1
inactive: [1] | [2] | [3] | [17] | [4] | [5] | [6] | [7] | [8] | [9] | [10] | [11] | [12] | [14]

Clc1nc(Cl)c(Cl)c(Cl)c1Cl
inactive: [1] | [2] | [3] | [17] | [4] | [5] | [6] | [7] | [8] | [9] | [10] | [11] | [12] | [13] | [14] | [18] | [15]

C1=CCCC=CCCC=CCC1
inactive: [1] | [2] | [3] | [17] | [4] | [6] | [7] | [8] | [10] | [11] | [12] | [13] | [14] | [19] | [16]
active: [5] 165 µM

O=C(O)c1cccc(Oc2ccccc2)c1
inactive: [1] | [2] | [4] | [5] | [6] | [7] | [8] | [9] | [10] | [11] | [12] | [14] | [19]
active: [3] 48.3 µM

Nc1nc2ncc(CNc3ccc(C(=O)N[C@@H](CCC(=O)O)C(=O)O)cc3)nc2c(=O)[nH]1
inactive: [1] | [2] | [3] | [4] | [5] | [6] | [7] | [8] | [10] | [11] | [12] | [13] | [14] | [18] | [19]
